Screening results (PubChem)
Compounds with a hit are over-represented: about 9.2% of the library has one in this group of screens.
NPC1 promoter act = activates the NPC1 promoter; Huh7 NPC1 promoter luciferase reporter, 24 h; Potency, µM (top dose mostly 9.22 µM), usual class: activators; 2.4% of 320,000 active; also: nearly all actives have a fitted effect of over 60% in size
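Huh7 cells stably carrying NPC1 promoter–luciferase, plated in Opti-MEM with 10% FBS for 2 h, were exposed to compound in DMSO for 24 h at 37 °C; luciferase reagent was added for 10 min and luminescence read.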
ELG1 DNA repair = inhibitors of ELG1-dependent DNA repair in HEK293T cells. Potency, µM (top dose mostly 46.1 µM), most hits filed as inhibitors. 2.3% of 330,000 active. HEK293T ELG1-luciferase reporter, luminescence, 16 h; DNA damage induced by 5-fluorouridine. AID 504467; also: nearly all actives have a fitted effect of over 55% in size
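Luminescence from the luciferase reporter, measured 30 min after ONE-Glo reagent at room temperature, was the read-out. Beforehand, 2,000 cells per well were exposed for 16 hr at 37 °C to 5-fluorouridine together with compound or vehicle.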
Rab9 prom act = activators of Rab9 promoter. 2.8% of 320,000 active. Huh7 Rab9 promoter-luciferase reporter, luminescence, 24 h. Potency, µM (top dose mostly 9.22 µM), actives largely listed as activators. AID 485297; also: nearly all actives have a fitted effect of over 60% in size
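Promoter activation is measured as luciferase luminescence in Huh7 cells stably transfected with a Rab9 promoter–luciferase construct, following 24 h compound exposure at 37 °C and 10 min reagent incubation at ambient temperature.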
ELG1 genotoxic = inducers of genotoxicity in HEK293T ELG1-luciferase cells; HEK293T ELG1-luciferase reporter, luminescence, 16 h; Potency, µM (doses to about 46 µM), most hits filed as activators; AID 504466; 1.3% of 330,000 active; also: nearly all actives have a fitted effect of over 60% in size
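Screening used a luciferase reporter fused to human ELG1 in HEK293T cells. Luminescence was read on a CCD plate imager after 16 hr exposure and 30 min ONE-Glo incubation.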
SMN2 splice enh = enhancers of SMN2 splice variant expression; 2.8% of 210,000 active; Potency, µM (titrated, usually from 46.1 µM), actives largely listed as activators; AID 1458; HEK293 SMN2-luciferase splicing reporter, luminescence, 30-36 h; also: nearly all actives have a fitted effect of over 55% in size
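HEK293 cells carry an SMN2 minigene-luciferase reporter in which exon 7 inclusion puts luciferase in frame. Cells were seeded at 2000 cells/well, attached for 10-12 hours, then exposed to compounds for 30-36 hours at 37C before ONE-Glo luminescence.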
FLuc modulator = firefly luciferase modulation, counter-screen for miR-21 project; P08659; 6.9% of 360,000 active; Potency, µM (series often up to 57.5 µM), most hits filed as inhibitors; purified FLuc, Km substrates, luminescence inhibition; also: nearly all actives have a fitted effect of over 55% in size
Target sequence (P08659 whole entry, looked up): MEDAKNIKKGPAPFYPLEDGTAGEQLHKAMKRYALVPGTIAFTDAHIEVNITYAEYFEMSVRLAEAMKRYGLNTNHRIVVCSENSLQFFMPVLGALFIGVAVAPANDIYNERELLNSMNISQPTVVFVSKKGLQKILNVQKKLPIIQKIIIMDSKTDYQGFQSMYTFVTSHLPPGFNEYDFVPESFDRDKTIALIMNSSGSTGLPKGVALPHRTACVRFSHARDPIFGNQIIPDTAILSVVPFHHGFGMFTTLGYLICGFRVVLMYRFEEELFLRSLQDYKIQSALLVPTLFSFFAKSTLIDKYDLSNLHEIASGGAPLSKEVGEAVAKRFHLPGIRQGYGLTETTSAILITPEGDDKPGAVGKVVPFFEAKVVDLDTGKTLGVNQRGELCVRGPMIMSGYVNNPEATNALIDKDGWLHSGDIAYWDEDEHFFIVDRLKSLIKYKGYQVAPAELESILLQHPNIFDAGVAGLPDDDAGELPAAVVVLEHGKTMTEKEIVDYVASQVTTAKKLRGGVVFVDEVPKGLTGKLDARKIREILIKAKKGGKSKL
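Biochemical qHTS of compounds, final roughly 60 µM downward over six points, against 10 nM purified firefly luciferase using Km concentrations of substrates (10 uM D-luciferin, 10 uM ATP) in Tris acetate pH 7.5 buffer; luminescence output.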
Of the large screens only hits and unclear results are named; the others gave an inactive call; ! = a repeat was not active. Calls follow the shape of the dose curve; as a rule, active = well fitted curve in the direction sought with a large enough effect; inconclusive = small, poorly fitted or top-dose-only effect, or another doubt; inactive = no such curve, though single readings can be large; an effect the other way counts as inactive or inconclusive.

Nc1nc2ccc(OC(F)(F)F)cc2s1	NPC1 promoter act 10µM!, ELG1 DNA repair inconclusive, Rab9 prom act 10µM!, SMN2 splice enh inconclusive, FLuc modulator inconclusive
O=C(Cc1ccccc1)N/N=C/c1ccc2cccc(O)c2n1	FLuc modulator 19µM (no result: SMN2 splice enh)
CSc1ccccc1NC(=O)c1csc(C)c1	ELG1 DNA repair inconclusive, FLuc modulator inconclusive (no result: SMN2 splice enh)
Cc1ccc(C(=O)N2CCCC(CCC(=O)N3CCN(c4ccccn4)CC3)C2)cn1 (stereo unspecified)	none (no result: SMN2 splice enh)
Cc1cc(C(=O)Nc2ccc(Cl)cc2)c(C)n1Cc1cccs1	NPC1 promoter act 0.71µM, ELG1 DNA repair inconclusive, Rab9 prom act 0.32µM, ELG1 genotoxic 2.3µM, FLuc modulator 0.6µM (no result: SMN2 splice enh)
CCCCc1ccc(NC(=S)N2CCCC(C)C2)cc1 (stereo unspecified)	ELG1 DNA repair inconclusive, FLuc modulator 13.5µM
CC1(C(=O)OCC(=O)Nc2ccccc2)CC1(Cl)Cl (stereo unspecified)	NPC1 promoter act inconclusive, ELG1 DNA repair inconclusive, Rab9 prom act inconclusive, FLuc modulator 17µM
Cc1ccccc1C(=O)N1CCN(c2ccc(NC(=O)c3ccco3)cc2Cl)CC1	ELG1 DNA repair 2.06µM
COc1ccc(S(=O)(=O)Nc2cccc(-c3ccc(N4CCC(C)CC4)nn3)c2)cc1OC	FLuc modulator 0.426µM (no result: NPC1 promoter act, ELG1 DNA repair, Rab9 prom act, ELG1 genotoxic, SMN2 splice enh)
COc1ccc2c(c1)C1=NN(/C(C)=C/C(C)=O)C(c3cccc(F)c3)C1CC2 (stereo unspecified)	FLuc modulator inconclusive
Cc1cccc(N2CCN(C(=O)Cn3cnc4c3c(=O)n(C)c(=O)n4C)CC2)c1C	ELG1 DNA repair 21µM
CCc1ccccc1NC(=O)CC1NCCNC1=O (stereo unspecified)	none (no result: NPC1 promoter act, ELG1 DNA repair, Rab9 prom act, ELG1 genotoxic)
COC(=O)c1ccccc1NC(=O)c1oc2ccc3c(c2c1C)C(=O)CC(C)(C)O3	FLuc modulator 5.36µM (no result: NPC1 promoter act, ELG1 DNA repair, Rab9 prom act, ELG1 genotoxic, SMN2 splice enh)
CCCOc1ccc(-c2nnc(-c3ccncc3)o2)cc1	NPC1 promoter act 3.5µM, ELG1 DNA repair inconclusive, Rab9 prom act inconclusive, ELG1 genotoxic 2.1µM, SMN2 splice enh inconclusive, FLuc modulator 4.8µM
O=C(Nc1ccccc1)C1CC(=O)N(Cc2ccccc2)C1 (stereo unspecified)	none (no result: SMN2 splice enh)
CCc1ccc(NC(=S)N2CCCCCCC2)cc1	NPC1 promoter act inconclusive, ELG1 DNA repair inconclusive, Rab9 prom act inconclusive, ELG1 genotoxic inconclusive, SMN2 splice enh 15.8µM, FLuc modulator 4.78µM
OCCNNC(=S)NC1CC2C=CC1C2 (stereo unspecified)	none (no result: SMN2 splice enh)
CC(C)(C)c1ccc(O)c(CN(Cc2cc(C(C)(C)C)ccc2O)C2CCCCC2)c1	none (no result: NPC1 promoter act, ELG1 DNA repair, Rab9 prom act, ELG1 genotoxic, FLuc modulator)
O=C(NCCCN1CCOCC1)c1cc(-c2ccc(O)cc2)on1	ELG1 DNA repair inconclusive
O=C(Nc1ccccn1)c1cccc(S(=O)(=O)N2CCCc3ccccc32)c1	ELG1 DNA repair inconclusive (no result: SMN2 splice enh)
Cc1ccc(-n2cnc3cc(C(=O)NCCC4=CCCCC4)ccc32)c(C)c1	none (no result: NPC1 promoter act, ELG1 DNA repair, Rab9 prom act, ELG1 genotoxic, SMN2 splice enh)
O=C(/C=C/Nc1ccc(F)cc1F)c1cccs1	NPC1 promoter act 0.56µM, ELG1 DNA repair inconclusive, Rab9 prom act 2µM, ELG1 genotoxic inconclusive, SMN2 splice enh 0.4µM, FLuc modulator 0.11µM
CCCn1c(NC(=O)c2cccc(S(=O)(=O)N3CCCC3)c2)nc2ccccc21	ELG1 DNA repair 8.2µM
Cc1ncsc1C(=O)Nc1nc2c(s1)CC(C)CC2 (stereo unspecified)	NPC1 promoter act 1.8µM, ELG1 DNA repair inconclusive, Rab9 prom act inconclusive, ELG1 genotoxic 2.1µM, SMN2 splice enh 13µM, FLuc modulator 2.1µM
NC(=O)C1(N2CCCCC2)CCN(C(=S)Nc2cc(F)cc(F)c2)CC1	ELG1 DNA repair inconclusive
O=C(NCc1ccco1)c1nc2c(nnn2Cc2ccccc2Cl)c(=O)[nH]1	ELG1 DNA repair 21µM
CCC(C)NC(=O)c1ccc2c(SCC(=O)O)c3c(nc2c1)CCCC3 (stereo unspecified)	FLuc modulator inconclusive
